For experiment [1], the target named is T1, Aspartate--tRNA(Asp/Asn) ligase (Mycobacterium tuberculosis (strain ATCC 25618 / H37Rv)) (UniProt P9WFW3). Note: in the data most compounds retested in dose-response had high values.
T1 sequence (whole entry): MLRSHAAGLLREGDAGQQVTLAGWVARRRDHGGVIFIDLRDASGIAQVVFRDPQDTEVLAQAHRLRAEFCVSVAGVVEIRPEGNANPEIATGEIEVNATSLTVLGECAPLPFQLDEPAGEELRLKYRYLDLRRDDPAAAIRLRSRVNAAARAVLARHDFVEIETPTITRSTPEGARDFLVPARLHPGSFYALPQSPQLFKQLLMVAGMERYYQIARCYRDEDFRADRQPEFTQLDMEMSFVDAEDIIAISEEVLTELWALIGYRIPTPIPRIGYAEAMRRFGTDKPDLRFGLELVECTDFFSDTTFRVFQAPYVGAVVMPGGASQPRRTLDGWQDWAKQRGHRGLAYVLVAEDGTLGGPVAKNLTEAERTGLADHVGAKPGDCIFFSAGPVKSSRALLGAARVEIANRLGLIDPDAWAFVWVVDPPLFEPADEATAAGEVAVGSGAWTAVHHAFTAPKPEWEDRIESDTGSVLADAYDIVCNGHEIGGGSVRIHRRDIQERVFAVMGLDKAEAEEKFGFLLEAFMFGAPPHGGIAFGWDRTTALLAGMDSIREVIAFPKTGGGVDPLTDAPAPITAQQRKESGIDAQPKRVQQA
The experiment can be described thus: Assay for Asp RNA synthetase-1 from Mycobacterium tuberculosis. Details: scale not given: direction of the effect not stated beside the values. The note with it: 30 µM. In kind it is functional.

Experiment [2] deals with Shiga toxin 2 (Escherichia coli O157:H7) (UniProt P09385+P09386). The experiment can be described thus: E. coli 0.157:H7 Shiga Toxin SOP - stx2 screening assay. It is filed as functional. Details: scale not given: direction of the effect not stated beside the values. The settings on record: 30 µM.

As for `Cc1ccccc1-c1cc(C(=O)NCCN2CCCS2(=O)=O)[nH]n1`, the results for the Percent Effect in experiment [1] and in experiment [2] were -2.39% and -11.4%, respectively.
Regarding `CN(C)CC(=O)N1CCC2(CC(=O)N(c3cccc(C#N)c3)C2)C1` (configuration not stated), the Percent Effect came out at 7.58% in experiment [1] and 1.05% in experiment [2].
`Cc1ccccc1C1CCCN1C(=O)CN1CC2(CCNCC2)OC1=O` (configuration not stated): the Percent Effect in experiment [1] came out at 3.25%; in experiment [2], 2.84%.
For `CCN1CCOC(CNCc2ccccc2OCC(=O)N(C)C)C1` (configuration not stated), in that order: -4.95% and 21.6%.
As to `Cc1nn(C)c(N(C)C)c1CNCc1cccc(OCCN(C)C)c1`, the Percent Effect is -1.92% in experiment [1] and 27.4% in experiment [2].
For the compound `Cc1ccc(N2CCN(C(=O)COc3ccccc3)CC2)nn1`, the figures for the Percent Effect in experiment [1] and in experiment [2] were -1.15% and -66.5%, respectively.
For the compound `CC(C(=O)NCc1ccnc(N(C)C)c1)n1cncn1` (configuration not stated), the Percent Effect in experiment [1] is 0.0335%; in experiment [2], -9.74%.
The like results for `CN(C)c1cncc(C2CCN(C(=O)CO)CC2)n1` were, in that order, 2.1% and 7.95%.
Take `Cc1nnc2n1CCN(CCC(=O)Nc1sccc1C#N)C2`: the Percent Effect in experiment [1] was found to be 1.26%; in experiment [2], 22.9%.
With `COc1ccc(OC)c(NC(=O)c2nc3ccccc3n(C)c2=O)c1`, the Percent Effect was 1.01% in experiment [1] and -23.2% in experiment [2].
On to `CC(C)c1nnc2n1CCN(C(=O)c1ccc(-n3cnnc3)cc1)C2`, for which the values for the Percent Effect in experiment [1] and in experiment [2] were -3.86% and -19.9%, respectively.
For `O=C(CN1CCCC1Cn1cncn1)NCCc1c(F)cccc1F` (configuration not stated), the figures for the Percent Effect in experiment [1] and in experiment [2] were 1.46% and -12.5%, respectively.
As for `CC(C)(C)C(=O)N1CCC2(COCc3cnc(N4CCOCC4)nc32)C1` (configuration not stated), the Percent Effect in experiment [1] was 3.22%; in experiment [2] it was -15.4%.
For `OCCn1nccc1C1CCN(CCCOc2ccc(F)cc2)CC1`, in that order: 1.85% and 4.26%.
As to `CS(=O)(=O)c1ccc(C(O)CN2CCC(c3ccn[nH]3)CC2)cc1` (configuration not stated), the Percent Effect in experiment [1] is -7.22%; in experiment [2], -3.06%.
As to `CC(C)Cc1noc(CN2CCOC(Cn3cncn3)C2)n1` (configuration not stated), the results for the Percent Effect in experiment [1] and in experiment [2] were 1.02% and 16.9%, respectively.
In the case of `CCc1n[nH]c(C2CN(CC(=O)NCCc3ccsc3)CCO2)n1` (configuration not stated), the figures for the Percent Effect in experiment [1] and in experiment [2] were -5.2% and -20.2%, respectively.
Consider `Cc1ccsc1C(=O)N1CC(C(=O)NCC2CC2)C2(CCOCC2)C1` (configuration not stated), for which the Percent Effect is 8.9% in experiment [1] and -7.68% in experiment [2].
Consider `CCNC(=O)c1nnc2ccc(N3CCOCC3)cc2n1`, for which the Percent Effect in experiment [1] was 0.9%; in experiment [2], -20.2%.
For the compound `O=C(CC1CC1)N1CCn2cc(Cn3cncn3)nc2C1`, the values for the Percent Effect in experiment [1] and in experiment [2] were 3.1% and -11.8%, respectively.
`O=C([C@H]1CN(CCc2ccccc2)C[C@H]2OCC[C@@H]12)N1CCCO1`: the Percent Effect in experiment [1] was 1.78%; in experiment [2], -9.29%.
Consider `CCn1ncc2c1C(COC)CN(Cc1ccsc1)C2` (configuration not stated), for which the figures for the Percent Effect in experiment [1] and in experiment [2] were -1.74% and -2.67%, respectively.
`CCOCC1CN(C(=O)c2cccn2C)Cc2cnn(CC3CC3)c21` (configuration not stated): the values for the Percent Effect in experiment [1] and in experiment [2] were 5.55% and -5.56%, respectively.
With `CCc1nc(CC(=O)N2CCCC2Cn2cccn2)cs1` (configuration not stated), the Percent Effect was determined as 0.426% in experiment [1] and 10.2% in experiment [2].
On to `Cc1cccc(CN2CCc3ncnc(N4CCOCC4)c3CC2)n1`, for which the Percent Effect in experiment [1] was -3.01%; in experiment [2], -8.89%.
`O=C(Nc1ccc(N2CCCC2)nc1)N1CCc2sccc2C1`: the Percent Effect in experiment [1] was 0.155%; in experiment [2], -146%.
Turning to `O=C(CCN1C(=O)CCC1=O)Nc1cnn(-c2ccccc2Cl)c1`, the results for the Percent Effect in experiment [1] and in experiment [2] were 2.85% and 1.3%, respectively.
For `O=C(N1CCCCC1)N1CCN(CC(O)c2ccc(F)cc2)CC1` (configuration not stated), the Percent Effect in experiment [1] is -2.17%; in experiment [2], 31.9%.
For `CC(NC(=O)NCCCn1ccnc1)c1ccc2c(c1)OCCCO2` (configuration not stated), the Percent Effect in experiment [1] was found to be 1.46%; in experiment [2] it was 20.4%.
In the case of `Cc1nc(CNC(=O)NCC(O)c2ccc(F)cc2F)cs1` (configuration not stated), the Percent Effect in experiment [1] is -6.13%; in experiment [2] it was -21.6%.
For `CN(C)C(=O)[C@@H]1C[C@@H]2CCN(Cc3nccs3)C[C@@H]2O1`, the Percent Effect was 1.05% in experiment [1] and 2.36% in experiment [2].
With `CN(C)CC1CN(CCOc2cccc(C#N)c2)CCO1` (configuration not stated), the Percent Effect in experiment [1] is -0.815%; in experiment [2], 15.6%.
Take `Cc1ccccc1C1(CNC(=O)NCCc2nnc3n2CCC3)CC1`: the results for the Percent Effect in experiment [1] and in experiment [2] were -1.38% and -0.461%, respectively.
For the compound `CCn1cnnc1CNC(=O)N1CCC(C(=O)NC)CC1`, the Percent Effect in experiment [1] was -8.1%; in experiment [2], -16.1%.
As to `CC(C)c1nccn1C1CCCN(C(=O)c2cnn(C)c2C2CC2)C1` (configuration not stated), the Percent Effect in experiment [1] is -1.74%; in experiment [2], 28.9%.
For `CCc1ccc(CNC(=O)NC(C)CN2CCOCC2)s1` (configuration not stated), in that order: 1.38% and -4.66%.
For `Cc1ccc(C2(CN3CCCC3)CCNCC2)nc1`, the Percent Effect in experiment [1] is -4.12%; in experiment [2], -12%.
As for `COc1cc(CNC2CCCc3c2cnn3C)cc(OC)c1` (configuration not stated), the Percent Effect in experiment [1] was -0.657%; in experiment [2], 18.7%.
`O=C(CNC(=O)N1CCc2c([nH]c3ccc(Cl)cc23)C1)N1CCOCC1`: the Percent Effect in experiment [1] was 3.4%; in experiment [2], -37.6%.
`Cc1ccc(CN2CCCC3(COCCN(Cc4c[nH]nn4)C3)C2)o1` (configuration not stated): the Percent Effect is 4.69% in experiment [1] and -4.03% in experiment [2].
As for `O=S(=O)(Cc1ccccc1)N1CCCn2cnc(CN3CCCC3)c2C1`, the Percent Effect in experiment [1] was 16%; in experiment [2] it was -5.12%.
Consider `CCCOc1cc(C)ccc1NC(=O)NCCC(=O)N(C)C`, for which the figures for the Percent Effect in experiment [1] and in experiment [2] were 2.21% and -4.42%, respectively.
The like results for `Cc1csc([C@@H]2C[C@@H]3CCN(Cc4cnn(C)c4)C[C@H]3O2)n1` were, in that order, -2.71% and -29.9%.
Consider `COCCN(C)C(=O)Nc1ccc2c(ccn2CCOC)c1`, for which the Percent Effect in experiment [1] was -1.14%; in experiment [2], -20.9%.
As for `CCn1cc(N2Cc3nc(N)ncc3C2=O)cn1`, the Percent Effect was -7.32% in experiment [1] and -36.6% in experiment [2].
Consider `COCc1n[nH]/c(=N/C(=O)COc2cnc(C)cc2O)s1`, for which the Percent Effect in experiment [1] was -2.13%; in experiment [2], -48.9%.
Turning to `Cc1cc(C(=O)N2CCC3(CCCN(CC4CC4)C3=O)C2)c(C)n1C` (configuration not stated), the Percent Effect in experiment [1] is -1.12%; in experiment [2], -7.28%.
Take `O=c1n(CCSCc2ccccc2F)nc2ccccn12`: the Percent Effect in experiment [1] is 0.461%; in experiment [2], 20.1%.
Take `Cc1ccc(CN2CCc3ncc(CNS(C)(=O)=O)n3CC2)o1`: the Percent Effect in experiment [1] was 1%; in experiment [2], -24.4%.
With `CN(CCn1nc2ccccn2c1=O)CC(=O)N1CCCC1`, the Percent Effect in experiment [1] is -1.5%; in experiment [2] it was -5.38%.
The like results for `CCCc1noc(CCC(=O)N2CCCC2c2noc(C3CC3)n2)n1` (configuration not stated) were, in that order, -2.66% and 6.31%.

The values are drawn from ChEMBL document CHEMBL3988442, “University of Dundee, Small-Polar-MMV Screening Library” (2021).
